Results reported in PubChem BioAssay (NCI).
Compounds without any hit were thinned out: in the full panel of roughly 83,000, 20% have a hit.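 In brief: 96-well plates, 48 h treatment, single concentration, percent growth endpoint.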 Values without a mark were called inactive. Calls of active or inactive are those of the source. The calls were made as follows: active = growth percent below 10; inactive = the rest.

What was measured:
Assay in all cases: NCI-60 one-dose screen, 48 h (100 = growth as untreated, 0 = no growth, -100 = all killed)
Details in all cases: 10 µM unless noted
[1] = test system: NCI-H23 lung
[2] = test system: NCI-H226 lung
[3] = test system: NCI-H322M lung
[4] = test system: HOP-62 NSCLC
[5] = test system: NCI-H460 lung
[6] = test system: HOP-92 NSCLC
[7] = test system: NCI-H522 lung
[8] = test system: A549/ATCC NSCLC
[9] = test system: 786-0 renal
[10] = test system: COLO 205 colon
[11] = test system: DU-145 prostate
[12] = test system: K-562 leukemia
[13] = test system: MALME-3M melanoma
[14] = test system: MDA-MB-231 breast
[15] = test system: RXF 393 renal
[16] = test system: SF-268 CNS
[17] = test system: SF-295 CNS
[18] = test system: SF-539 CNS
[19] = test system: UACC-257 melanoma
[20] = test system: M14 melanoma

Compound	growth [1]	growth [2]	growth [3]	growth [4]	growth [5]	growth [6]	growth [7]	growth [8]	growth [9]	growth [10]	growth [11]	growth [12]	growth [13]	growth [14]	growth [15]	growth [16]	growth [17]	growth [18]	growth [19]	growth [20]
CCc1cccc(C)c1NC(=O)c1sc2nc3c(cc2c1N)CCCCC3	45.3%	50.7%	41.4%	36.9%	13.3%	72.2%	-9.98% (active)	32.9%	44.8%	7.73% (active)	13.2%	9.14% (active)	47%	35.6%	11.6%	56.5%	27%	11.1%	71.7%	3.86% (active)
COC(=O)c1ccc2c(c1)Oc1ccc(Cl)cc1-c1cc(C)nn1-2	78.1%	37.4%	81.9%	37.6%	14%	61.1%	82.3%	40.5%	69.5%	69.6%	82.3%	89.5%	80%	60.7%	91.8%	80.5%	24.6%	68.4%	108%	89%
O=C(Nc1ccc(-n2ccc3c(NC(=O)c4ccccc4)ncnc32)cc1)Nc1ccc(Cl)c(Cl)c1	18.7%	16.7%	21%	8.39% (active)	-29.6% (active)	-9.63% (active)	-12.2% (active)	-44.5% (active)	26.1%	17.7%	-12.3% (active)	-39.8% (active)	7.71% (active)	26.7%	-18.2% (active)	-20.7% (active)	-8.32% (active)	-22.6% (active)	8.87% (active)	12%
C=CC(=O)Nc1cccc(Nc2nc(Nc3ccc(OCCOC(F)F)cc3)ncc2F)c1	75.2%	22.5%	10.3%	29.1%	37.4%	-0.338% (active)	-7.77% (active)	30.9%	20%	63.5%	34.7%	19.9%	46.3%	66.3%	9.55% (active)	40.5%	52.5%	31.4%	52.7%	29%
CCC1(C(N)=O)CC2C=CC1CC2 (centres undefined)	249%	109%	114%	136%	113%	94.1%	99.1%	102%	171%	94.8%	116%	113%	113%	97.8%	108%	110%	102%	102%	77.1%	91.4%
Cc1cccc(NC(=O)CCc2ccc(N3C(N)=NC(N)=NC3(C)C)cc2)c1	30.6%	100%	42.7%	24%	19.8%	32.5%	0.83% (active)	11.8%	-7.98% (active)	73.6%	50.9%	23.3%	47.2%	63.4%	–	33.8%	64.9%	23.9%	28.2%	64.8%
NN=C(c1ccc(Cl)cc1)c1ccc(Cl)cc1	94.3%	108%	123%	108%	111%	97%	106%	82.2%	104%	110%	116%	105%	121%	106%	109%	96.6%	91.1%	104%	94.5%	106%
COc1ccc(NC(=O)Nc2ccc(-c3ccc(OC)c(OC)c3)nc2C)cc1	67.4%	58%	87%	56.5%	17.6%	73.4%	49.9%	57%	11.1%	91.9%	72.2%	73.2%	44.1%	40.5%	58.2%	59.2%	102%	70.6%	55.5%	72.1%
